# Sampled rows, rich in hits. Any-hit rate of the full collection: about 3%.
# SNCA viab count = cell viability loss counter-screen; HEK-293-SNCA-luc viability, GF-AFC fluorescence, 24 h; Potency, µM (titrated, usually from 57.1 µM), usual class: cytotoxic; hit rate 0.12% among 150,000; AID 1671193; further: nearly all actives have a fitted effect of over 30% in size
#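 Cytotoxicity counterscreen: after 24 h compound treatment of genome-edited SNCA-luciferase HEK-293 cells, live-cell protease substrate GF-AFC read by fluorescence after 30 min; activity scaled between DMSO (0%) and medium-only (-100%), curves Hill-fitted.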
# SNCA expr inh = inhibitors of alpha-synuclein (SNCA) gene expression. HEK-293 SNCA-luciferase knock-in, luminescence, 24 h. Potency, µM (titrated, usually from 57.2 µM), most hits filed as inhibitors. hit rate 0.17% among 140,000; further: nearly all actives have a fitted effect of over 45% in size
# IP6K1 inh = blocks human inositol hexakisphosphate kinase 1. hit rate 0.81% among 140,000. activity change, % (series mostly up to about 58 µM). IP6K1 kinase, ADP-Glo luminescence, 2 h; hits give low values; in the data active means activity change below about -25%
#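 ADP-Glo luminescence measures ADP made by human IP6K1 during a 2 h RT reaction with ATP/IP6 (mix at 1.3 mM/130 uM); top library doses 57.5 and 19.1 uM final.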
# KDM5B inh = inhibitors of human KDM5B histone demethylase; Potency, µM (titrated, usually from 57.7 µM), actives largely listed as inhibitors; KDM5B demethylase, FDH-coupled NADH fluorescence (FDH is formaldehyde dehydrogenase); AID 1347165; hit rate 2.6% among 220,000; further: nearly all actives have a fitted effect of over 70% in size
#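 qHTS format, multiple compound concentrations. Buffer 50 mM HEPES pH 7.5/0.01% Tween-20; 200 nM KDM5BΔAP final; 10 min compound preincubation; substrate-mix levels 12.5 µM peptide, 25 µM α-KG, 0.25 mM NAD⁺; 30 min RT; ΔRFU.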
# A number is an active result; – = inactive; ? = inconclusive; · = no result given; [ ] = another dose, or the depositor's remark. Unless noted, the call rests on the fitted dose curve; in most records, active means well fitted curve in the direction sought with a large enough effect; inconclusive means small, poorly fitted or top-dose-only effect, or another doubt; inactive means no such curve, though single readings can be large; an effect the other way counts as inactive or inconclusive.
SMILES,SNCA viab count,SNCA expr inh,IP6K1 inh,KDM5B inh
O=C(Cc1c[nH]c2ncc(-c3cccnc3)cc12)NC1CCOCC1,–,–,–,–
Cc1ccc(CS(=O)(=O)c2ncc(Cl)c(C(=O)Nc3nnc(C(C)C)s3)n2)cc1,25µM,?,–,–
Cc1ccccc1Nc1c(-c2cccc(O)c2)nc2ccc(Br)cn12,–,?,–,?
COc1ccc(-c2nc3c(c(=O)[nH]2)CCN(C(=O)Nc2cc(F)cc(F)c2)C3)cc1,–,?,–,17.8µM
CCCc1noc(-c2nc(-c3ccc4c(c3)OCO4)no2)n1,–,–,–,25µM
CC(C)CNC(=O)c1ccc2c(c1)NC(C)(COc1ccc3[nH]ccc3c1)CO2 (stereo unspecified),–,–,–,31.6µM
O=C(Nc1ccc(F)cc1)c1ccc2oc(-c3cccnc3Cl)nc2c1,–[12.5 µM],–,–,·
CCOCCOc1cccc(N)c1,·,·,·,–
COc1ccc(Nc2cnc3ccc(-c4ccccc4OC)nn23)cc1,–,–,–,–
CC(=O)Nc1cc(C(=O)N2CCN(C3CCCCC3)CC2)c2ccc(C)nc2c1,–,–,–,?
CC1=C[C@@H](CN2CCOCC2)[C@H](C(C)C)C[C@H]1Cc1nnc(-c2ccc(N(C)C)cc2)o1,–,–,–,35µM
CC(C)=CCC1(CO)CCCN(Cc2cc(=O)n3cc(C)sc3n2)C1 (stereo unspecified),–,–,–,28.2µM
CC(C)n1nc(OC(C)(C)C(=O)NC2CCOCC2)c2cc(CN3CCOCC3)ccc21,–,–,–,32µM
Fc1cnc(N2CCCC(OCc3cccnc3)C2)nc1N1CCOCC1 (stereo unspecified),–,–,–,28µM
CC(C)n1nc(OC(C)(C)C(=O)NC2CCC(O)CC2)c2cc(CN3CCOCC3)ccc21 (stereo unspecified),–,–,–,25µM
Cc1ccc(-c2cn3c(n2)sc2cc(C(=O)NCCCN4CCCCCC4)ccc23)cc1,?,?,–,?
Cc1ccc(-c2cc(N3CCC(CNC(=O)c4ccc[nH]4)CC3)n[nH]2)cc1,–,–,–,?
Cc1nn2c(c1-c1ccnn1C(C)C)N(Cc1cccc(C#N)c1)CCC2,?,2.8µM,–,?
C[S+](=O)([O-])c1ccc(-c2cc3c(cn2)CN(Cc2ccccc2)CCN3)cc1,–,–,–,28µM
Cc1noc2c(-c3cccnc3NCCN3CCOCC3)cc(-c3ccccc3)nc12,–,?,–,35.5µM
O=C(c1ccc(Cl)cc1)N1CC2(CCCN2C2COC2)Cc2ccccc21 (stereo unspecified),–,–,–,89µM
CC(C)c1noc(-c2cccn3c(CNC(=O)C4CC4)nnc23)n1,–,–,–,28.2µM
COCCNC(=O)c1nc2nc(-c3ccccc3)c(Cl)cc2n1C,–,–,–,40µM
COCC1CN(Cc2ccc(Br)s2)CC12CCNCC2 (stereo unspecified),–,–,–,10µM
CC1=C[C@@H](CNC(=O)NC2CCCCC2)[C@H](C(C)C)C[C@H]1Cc1nc2c(C)cccc2[nH]1,–,–,–,–
SMILES,SNCA viab count,SNCA expr inh,IP6K1 inh,KDM5B inh
CN1CCOc2c(C(=O)NCc3cnn(C)c3)cc(-c3ccc(CO)cc3)cc21,–,–,–,20µM
O=C(CNC(=O)c1ccc(-c2cccc(C(F)(F)F)c2)cc1)NCc1cccs1,–[12.5 µM],–,–,·
Cc1ccc2c(C(=O)N3CCCCCC3)cc(NC(=O)C3CCC3)cc2n1,–,–,–,31.6µM
COc1ccc(-c2cc(C(=O)N3CCC(Cc4ccccc4)CC3)c3cnn(C)c3n2)cc1,·,·,–,·
COc1cccc(C(=O)NC2CCN(c3nc4ncccc4o3)CC2)c1,?,–,–,?
O=C(O)Cn1ccc2cc(OCCc3cccc(-c4ccc(F)cc4)c3)cnc21,–,–,–,40µM
COc1ccc(C(=O)N2CC[C@@H]3CN(c4cnccn4)[C@@H]3C2)c(OC)n1,–[12.5 µM],?,–,31.6µM
O=C1NC2(CCCN([S+](=O)([O-])c3cccc(C(F)(F)F)c3)C2)COc2ccccc21 (stereo unspecified),–,–,–,35.5µM
COc1ccc2[nH]c3c(c2c1)CCNC31CCN(Cc2ccc(C)o2)CC1,–[12.5 µM],?,–,20µM
N#Cc1cccnc1N1CCN(Cc2ccc(F)c(F)c2)C(CCO)C1 (stereo unspecified),–,–,–,13µM
O=C(c1nccc2ccccc12)N1CCc2nc3cc[nH]n3c(=O)c2C1,–,–,–,?
COc1ccc(NC(=O)CSc2nnc3scc(-c4ccc(Cl)cc4)n23)cc1,?,–,–,–
Cc1nn2c(c1-c1ccccc1Oc1ccccc1)N(Cc1ccc(C(=O)O)s1)CCC2,?,13µM,–,?
COCCN1CC(C(=O)N2CCC(O)(c3ccc(F)cc3)CC2)CCC1=O (stereo unspecified),–,–,–,–
COc1cccc(-c2cc3c(ccn3CC3CCN(C)CC3)c(N3CCOCC3)n2)c1,–,?,–,–
COCCN1CCC2(C1)CN(C)c1ccc(C(=O)Nc3ccc(OC)cc3)cc12 (stereo unspecified),–,–,–,?
COc1ccc(-c2ccnc3nc(C4CC4)nn23)cc1,–,–,–,15.8µM
O=C(c1ccccc1)N1CCNc2cnc(Nc3cccc(F)c3)nc2C1,–,–,–,?
Cn1ccc2c(C(=O)NCc3cccnc3)nc(-c3cccc4cc[nH]c34)cc21,?,–,–,35.5µM
Cc1noc(C)c1-c1cc2cc(C(C)C)oc2c(-c2cccc(CO)c2)n1,–,–,–,?
CC(=O)NC1(C)CCN(Cc2ccc(-c3ccc4ccccc4c3)cc2)C1 (stereo unspecified),–,?,–,?
COc1ccc(/C=C\C(=O)Nc2cccc3cccnc23)cc1OC,·,·,·,–
O=C(NC1CC1)c1ccc2nnc(-c3cc(C(F)(F)F)cc(C(F)(F)F)c3)n2c1,–,–,–,·
O=c1cc(-c2ccncc2)oc2c(-c3ccccc3O)nccc12,–,–,–,–
Cc1ccccc1C(=O)N1CC(N2C(=O)c3c(c(C)nn3-c3ccccc3)C2C)C1 (stereo unspecified),·,·,–,·
SMILES,SNCA viab count,SNCA expr inh,IP6K1 inh,KDM5B inh
CC(C)(Oc1nn(CCN2CCOCC2)c2ccccc12)C(=O)NCCc1ccccc1,–,?,–,–
COc1ccc(OCC2CN(Cc3ccc4c(c3)OCO4)[S+](=O)([O-])c3cccnc3O2)cc1 (stereo unspecified),–,–,–,·
Cc1nn(-c2ccccc2)c2c1C(C1CC1)N(CC1CN(C(=O)C3CC3)C1)C2=O (stereo unspecified),·,·,–,·
COc1ccc(C2Cn3nnc(-c4noc(-c5cc(F)ccc5F)n4)c3CO2)cc1 (stereo unspecified),?,–,–,18µM
COc1ccc(F)cc1-c1ccc(CN2CCC(NC(=O)C3CCCC3)C2)cc1 (stereo unspecified),·,·,–,·
COc1cccc(Nc2ccc3c(n2)C(C)(C(=O)NCc2ccco2)CN(C)C3)c1 (stereo unspecified),–,–,–,28.2µM

# Screening data from PubChem BioAssay.
